Test results reported in PubChem BioAssay AID1159580 (chemical genetic matrix, 2015).
Where “and” joins values, the source holds several entries; their conditions need not be identical. Identical values can stand only once. Screen size: about 5,500 compounds; about 2,000 (36%) were called active. Not shown: some 18% with an inconclusive outcome. Rule as the data show it: active = normalized growth mostly below about 0.91 (no sharp cut-off); inconclusive = no clear call, values can overlap the other calls; inactive = mostly above about 0.92. Some of the results follow.

Assay: chemical genetic growth profiling, strain panel (AID 1159580);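 also: tested at 20 µM; growth read once vehicle control cultures reached saturation at 30 °C; 1 = growth at the plate median or of vehicle wells; lower values mean less growth of the strain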
Conditions: S. cerevisiae deletion strains, growth OD
[1] = locus YMR307W, strain GAS1, active compounds read low
[2] = locus YNL153C, strain GIM3, active compounds read low
[3] = locus YPL055C, strain LGE1, active compounds read low

Measured: normalized growth

CC(C)(O)CC[C@@H](O)[C@](C)(O)C1CC[C@@]2(O)C3=CC(=O)C4C[C@@H](O)[C@@H](O)C[C@]4(C)C3CC[C@]12C (stereo partly specified)
inactive: locus YAL013W, strain DEP1, active compounds read low 1.04 | locus YAL021C, strain ccr4, active compounds read low 0.991 | locus YAL026C, strain drs2, active compounds read low 1 | locus YAL030W, strain snc1, active compounds read low 0.999 | locus YBL061C, strain skt5, active compounds read low 1 | locus YBR009C, strain hhf1, active compounds read low 1.01 | locus YBR021W, strain FUR4, active compounds read low 0.984 | locus YBR023C, strain chs3, active compounds read low 0.996 | locus YBR171W, strain sec66, active compounds read low 0.99 | locus YBR229C, strain ROT2, active compounds read low 1 | locus YBR231C, strain swc5, active compounds read low 0.993 | locus YBR279W, strain paf1, active compounds read low 1.01 | locus YCL011C, strain gbp2, active compounds read low 1.01 | locus YCL016C, strain dcc1, active compounds read low 0.995 | locus YCL029C, strain bik1, active compounds read low 1 | locus YCL061C, strain MRC1, active compounds read low 1 | locus YCL069W, strain vba3, active compounds read low 1.03 | locus YCR088W, strain abp1, active compounds read low 0.999 | locus YDL005C, strain med2, active compounds read low 0.994 | locus YDL035C, strain GPR1, active compounds read low 1.03 | locus YDL040C, strain nat1, active compounds read low 0.98 | locus YDL074C, strain BRE1, active compounds read low 1.03 | locus YDL101C, strain DUN1, active compounds read low 1.02 | locus YDL185W, strain tfp1, active compounds read low 0.999 | locus YDL192W, strain arf1, active compounds read low 1 | locus YDR001C, strain nth1, active compounds read low 1 | locus YDR069C, strain doa4, active compounds read low 1.01 | locus YDR101C, strain arx1, active compounds read low 0.984 | locus YDR137W, strain rgp1, active compounds read low 0.976 | locus YDR150W, strain NUM1, active compounds read low 1.01 | locus YDR159W, strain sac3, active compounds read low 0.99 | locus YDR162C, strain NBP2, active compounds read low 1.03 | locus YDR195W, strain ref2 0.972 | locus YDR297W, strain sur2, active compounds read low 1.01 | locus YDR318W, strain mcm21, active compounds read low 1 | locus YDR334W, strain swr1, active compounds read low 1 | locus YDR335W, strain msn5, active compounds read low 1 | locus YDR388W, active compounds read low 0.993 | locus YDR392W, strain spt3, active compounds read low 0.976 | locus YDR502C, strain sam2, active compounds read low 1 | locus YEL003W, strain gim4, active compounds read low 1.01 | locus YEL037C, strain rad23, active compounds read low 0.992 | locus YEL061C, strain CIN8 (second series), active compounds read low 1 | locus YEL061C, strain CIN8, active compounds read low 1 | locus YER015W, strain faa2, active compounds read low 1 | locus YER016W, strain bim1, active compounds read low 0.996 | locus YER110C, active compounds read low 0.994 | locus YER111C, strain swi4, active compounds read low 1.01 | locus YER155C, strain BEM2 (second series), active compounds read low 0.996 | locus YER155C, strain BEM2, active compounds read low 1 | locus YER167W, strain BCK2, active compounds read low 1.02 | locus YFR010W, strain ubp6, active compounds read low 1 | locus YGL078C, strain dbp3, active compounds read low 1 | locus YGL086W, strain mad1, active compounds read low 1 | locus YGL167C, strain pmr1, active compounds read low 1 | locus YGL173C, strain kem1, active compounds read low 1 | locus YGL227W, strain vid30, active compounds read low 0.999 | locus YGL240W, strain doc1, active compounds read low 0.98 | locus YGL248W, strain PDE1, active compounds read low 1.01 | locus YGL253W, strain hxk2, active compounds read low 1.01 | locus YGR078C, strain PAC10, active compounds read low 1.03 | locus YGR135W, strain pre9, active compounds read low 0.997 | locus YGR229C, strain SMI1, active compounds read low 1.04 | locus YGR252W, strain gcn5, active compounds read low 0.995 | locus YHR013C, strain ard1, active compounds read low 0.995 | locus YHR027C, strain rpn1, active compounds read low 0.997 | locus YHR030C, strain SLT2, active compounds read low 1.01 and 1 | locus YHR079C, strain IRE1 (second series), active compounds read low 1.02 | locus YHR079C, strain IRE1, active compounds read low 0.988 | locus YHR094C, strain hxt1, active compounds read low 0.995 | locus YHR129C, strain ARP1, active compounds read low 1.01 | locus YHR142W, strain chs7, active compounds read low 1.01 | locus YHR200W, strain rpn10, active compounds read low 1.01 | locus YIL066C, strain RNR3, active compounds read low 1.04 | locus YIL073C, strain SPO22, active compounds read low 1.02 | locus YIL125W, strain kgd1, active compounds read low 1 | locus YIR030C, strain dcg1, active compounds read low 1 | locus YJL092W, strain hpr5, active compounds read low 0.998 | locus YJL095W, strain BCK1 (second series), active compounds read low 1 | locus YJL095W, strain BCK1, active compounds read low 1.03 and 1.04 | locus YJL115W, strain asf1, active compounds read low 1 | locus YJL129C, strain trk1, active compounds read low 1.01 | locus YJL134W, strain LCB3, active compounds read low 1.01 | locus YJL154C, strain vps35, active compounds read low 0.994 | locus YJL164C, strain tpk1, active compounds read low 1.01 | locus YJL166W, strain qcr8, active compounds read low 1 | locus YJL168C, strain set2, active compounds read low 1 | locus YJL187C, strain SWE1 (second series), active compounds read low 1.02 | locus YJL187C, strain SWE1, active compounds read low 1.02 | locus YJR043C, strain POL32, active compounds read low 1.02 | locus YJR066W, strain TOR1, active compounds read low 0.93 | locus YKL009W, strain mrt4, active compounds read low 0.995 | locus YKL068W, active compounds read low 0.993 | locus YKL085W, strain MDH1 (second series), active compounds read low 1.01 | locus YKL085W, strain MDH1, active compounds read low 1.01 | locus YKL160W, strain elf1, active compounds read low 1 | locus YKR001C, strain vps1, active compounds read low 0.985 | locus YKR026C, strain gcn3, active compounds read low 0.989 | locus YKR091W, strain srl3, active compounds read low 0.997 | locus YLL001W, strain dnm1, active compounds read low 1 | locus YLL026W, active compounds read low 0.994 | locus YLL041C, strain sdh2, active compounds read low 0.994 | locus YLR027C, strain aat2, active compounds read low 1.01 | locus YLR039C, strain RIC1, active compounds read low 1.01 | locus YLR058C, strain SHM2, active compounds read low 1.01 | locus YLR102C, strain apc9, active compounds read low 0.992 | locus YLR113W, strain HOG1, active compounds read low 1.02 | locus YLR221C, strain rsa3, active compounds read low 0.996 | locus YLR258W, strain gsy2, active compounds read low 0.998 | locus YLR262C, strain YPT6, active compounds read low 1.05 | locus YLR268W, strain sec22, active compounds read low 1 | locus YLR320W, strain mms22, active compounds read low 0.996 | locus YLR330W, strain CHS5, active compounds read low 1.01 | locus YLR342W, strain FKS1 (second series), active compounds read low 1.02 | locus YLR342W, strain FKS1, active compounds read low 1.03 | locus YLR357W, strain rsc2, active compounds read low 0.999 | locus YLR370C, strain arc18, active compounds read low 0.991 | locus YLR371W, strain rom2, active compounds read low 0.99 | locus YLR384C, strain iki3, active compounds read low 0.985 | locus YLR418C, strain cdc73, active compounds read low 0.99 | locus YML016C, strain PPZ1, active compounds read low 1.01 | locus YML032C, strain rad52, active compounds read low 0.998 | locus YML120C, strain ndi1, active compounds read low 0.996 | locus YML124C, strain tub3, active compounds read low 0.996 | locus YMR058W, strain fet3, active compounds read low 1 | locus YMR078C, strain ctf18, active compounds read low 1.01 | locus YMR125W, strain sto1, active compounds read low 0.983 | locus YMR129W, active compounds read low 0.998 | locus YMR205C, strain PFK2, active compounds read low 1.04 | locus YMR223W, strain ubp8, active compounds read low 0.998 | locus YMR231W, strain pep5, active compounds read low 0.969 | [1] 1.1 | locus YNL067W, strain RPL9B, active compounds read low 1.02 | locus YNL071W, strain lat1, active compounds read low 1 | [2] 1.03 | locus YNL183C, strain NPR1, active compounds read low 0.973 | locus YNL209W, strain ssb2, active compounds read low 1.02 | locus YNL233W, strain BNI4, active compounds read low 1.03 | locus YNL248C, strain rpa49, active compounds read low 0.996 | locus YNL250W, strain rad50, active compounds read low 1.01 | locus YNL271C, strain bni1, active compounds read low 1 | locus YNL298W, strain CLA4, active compounds read low 0.988 | locus YNL307C, strain MCK1, active compounds read low 0.992 | locus YNL322C, strain KRE1 (second series), active compounds read low 0.983 | locus YNR049C, strain mso1, active compounds read low 0.991 | locus YNR052C, strain pop2, active compounds read low 0.993 | locus YOL012C, strain htz1 0.787 | locus YOL147C, strain pex11, active compounds read low 0.99 | locus YOR001W, strain rrp6, active compounds read low 1.01 | locus YOR061W, strain CKA2, active compounds read low 1.01 | locus YOR069W, strain VPS5, active compounds read low 1 | locus YOR070C, strain gyp1, active compounds read low 1 | locus YOR080W, strain dia2, active compounds read low 0.996 | locus YOR083W, strain WHI5, active compounds read low 1.01 | locus YOR106W, strain vam3, active compounds read low 1.01 | locus YOR136W, strain idh2, active compounds read low 1 | locus YOR144C, strain elg1, active compounds read low 0.996 | locus YOR184W, strain ser1, active compounds read low 1 | locus YOR231W, strain MKK1, active compounds read low 0.978 | locus YOR265W, strain rbl2, active compounds read low 1 | locus YOR270C, strain vph1, active compounds read low 1.06 | locus YOR290C, strain snf2, active compounds read low 0.995 | locus YOR316C, strain cot1, active compounds read low 0.989 | locus YPL051W, strain arl3, active compounds read low 1.01 | [3] 1.04 | locus YPL078C, strain atp4, active compounds read low 1.01 | locus YPL106C, strain sse1, active compounds read low 1.01 | locus YPL240C, strain hsp82, active compounds read low 0.995 | locus YPL256C, strain CLN2, active compounds read low 0.996 | locus YPR119W, strain clb2, active compounds read low 1 | locus YPR141C, strain kar3, active compounds read low 0.998 | locus YPR163C, strain tif3, active compounds read low 1 | locus YPR167C, strain met16, active compounds read low 0.999 | strain wtn01, active compounds read low 0.99
active: locus YLR262C, strain YPT6 (second series), active compounds read low 1.16 [resistant]

COc1ccc2c3c1O[C@H]1C(=O)CC[C@@]4(O)C(C2)N(CC2CC2)CCC314 (stereo partly specified)
inactive: locus YAL040C, strain CLN3, active compounds read low 0.992 | locus YCL061C, strain MRC1 (second series), active compounds read low 0.999 | locus YDR363W, strain ESC2, active compounds read low 1.02 | locus YER002W, strain NOP16, active compounds read low 0.991 | locus YJR075W, strain HOC1, active compounds read low 0.995 | locus YMR263W, strain SAP30, active compounds read low 1 | [1] 0.993 | locus YNL128W, strain TEP1, active compounds read low 0.99 | [2] 0.995 | locus YNL175C, strain NOP13, active compounds read low 1.01 | locus YNL197C, strain WHI3, active compounds read low 1.02 | locus YNL224C, strain SQS1, active compounds read low 0.992 | locus YNL322C, strain KRE1, active compounds read low 1.01 | locus YOR083W, strain WHI5 (second series), active compounds read low 0.999 | [3] 1 | locus YPL241C, strain CIN2, active compounds read low 0.999
